Wee1 degr inh: inhibitors of human Wee1 degradation; P30291; HeLa Luc-Wee1K328M stability, luciferase luminescence; 100% = proteasome inhibitor MG132 effect; reporter increase, % at 5 µM; 220,000 compounds, 1.2% hits;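 active = activation above the mean of all tested compounds plus 3 SD, set per screening run, cut at about 8.8% in these data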;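 note: cells exposed to compound for 20 h before luminescence read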
Target sequence (P30291 whole entry K328M): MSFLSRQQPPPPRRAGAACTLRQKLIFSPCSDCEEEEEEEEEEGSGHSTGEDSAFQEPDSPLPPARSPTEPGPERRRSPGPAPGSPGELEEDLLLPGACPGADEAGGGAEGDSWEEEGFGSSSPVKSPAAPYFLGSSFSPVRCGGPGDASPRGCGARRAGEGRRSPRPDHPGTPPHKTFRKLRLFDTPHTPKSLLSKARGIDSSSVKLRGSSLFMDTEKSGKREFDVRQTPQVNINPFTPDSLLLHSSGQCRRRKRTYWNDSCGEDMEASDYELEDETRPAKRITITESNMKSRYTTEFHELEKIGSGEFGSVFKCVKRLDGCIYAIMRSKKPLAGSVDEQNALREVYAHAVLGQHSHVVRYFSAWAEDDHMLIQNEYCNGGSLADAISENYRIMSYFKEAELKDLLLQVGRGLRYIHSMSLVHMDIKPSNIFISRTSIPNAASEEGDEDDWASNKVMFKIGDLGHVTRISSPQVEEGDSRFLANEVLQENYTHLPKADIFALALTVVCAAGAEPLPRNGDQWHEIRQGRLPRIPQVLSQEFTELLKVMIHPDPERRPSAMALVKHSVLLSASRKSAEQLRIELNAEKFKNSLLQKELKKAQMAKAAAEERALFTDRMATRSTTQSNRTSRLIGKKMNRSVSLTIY
APP 5'UTR act: activates APP 5'UTR luciferase reporter; activation, % at 2 µM; SH-SY5Y APP 5'UTR luciferase reporter, luminescence; zero percent = DMSO vehicle wells; 190,000 compounds, 1% hits;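 active = activation above a set limit, based on mean plus 3 SD of controls, cut at about 140% in these data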
APP 5UTR inh: APP translation inhibition; SH-SY5Y APP 5'UTR-luciferase reporter, luminescence; inhibition, % at 2 µM; 190,000 compounds, 0.82% hits;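 active = inhibition above a set limit, derived from the sample mean plus 3 SD, cut at about 45% in these data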
NF-kB neuron act: NF-kB expression increase, human neuronal cells; NF-kB reporter expression; active compounds read high; fold change at 12.5 µM; 190,000 compounds, 1.6% hits; in the data active = fold change above about 3.3
STAT1 activator: increases IFN-gamma driven STAT1 reporter signal | NIH 3T3 STAT1-luciferase reporter, luminescence; 100% = IFN-gamma alone, no compound | activation (% of control), % at 5.5 µM | 200,000 compounds, 2.6% hits | AID 932;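 active = activation above the screen-wide mean activation plus 3 SD, cut at about 130% in these data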
Hsp70 act: Hsp70 transcriptional activation, primary screen; 200,000 compounds, 0.04% hits; activation, % at 10 µM; AID 1203; HeLa Hsp70 promoter luciferase reporter, luminescence; scaled: vehicle 0, proteasome-inhibitor control 100%;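 active = activation above the mean across all tested compounds plus 3 SD, cutoff set per campaign, cut at about 5.5% in these data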
Wee1 stab conf: confirmation of human Wee1 degradation inhibitors | shares compounds with Wee1 degr inh | HeLa Luc-Wee1K328M degradation, luminescence; vehicle 0%, proteasome-blocked wells 100% | activation, % at 5 µM | 1,100 compounds, 4% hits | AID 1410; in the data active = activation above about 8.9%
Of the large screens only hits and unclear results are named; the others gave an inactive call (follow-up assays come after a bar, where shown). The list is not random: actives were taken first. Their share in the collection is about 4.8%.

COCCN(C(=O)C1CC1)c1nnc(-c2ccc(C)cc2)s1	none
Cc1ccc(NC(=O)Cn2nnc(-c3ccccc3NC(=O)c3cccs3)n2)cc1	Wee1 degr inh 13.6 | Wee1 stab conf inactive
Cc1cc(NC(=O)CSc2nnc(C3COc4ccccc4O3)n2C)no1 (centres undefined)	Wee1 degr inh 21.5 | Wee1 stab conf inactive
Cc1nc2ccccc2n1CCN1CCOCC1	Wee1 degr inh 11.6 (no result: NF-kB neuron act) | Wee1 stab conf inactive
COc1ccccc1-c1nnc(SCC(=O)N2CCOCC2)o1	Wee1 degr inh 11.5 | Wee1 stab conf inactive
COc1cc(-c2nc3ccccc3s2)ccc1O	none
COC(=O)C(Cc1c[nH]c2ccccc12)NC(C)=O (centres undefined)	Wee1 degr inh 11.1 | Wee1 stab conf inactive
Fc1ccc(CSc2nnc(-c3cccs3)o2)cc1	none
O=C(Cn1nnc2ccccc21)Nc1ccc([N+](=O)[O-])cc1	none (no result: APP 5'UTR act, APP 5UTR inh, NF-kB neuron act, STAT1 activator, Hsp70 act)
O=C(C1=NN[C@@H]2C(=O)N(Cc3ccccc3)C(=O)[C@H]12)c1ccc(F)cc1	Wee1 degr inh 11.0 (no result: APP 5'UTR act, APP 5UTR inh, NF-kB neuron act, STAT1 activator, Hsp70 act) | Wee1 stab conf inactive
Cc1nn(-c2ccccc2)c(C)c1-c1cc(C(=O)N/N=C/c2cccnc2)[nH]n1	Wee1 degr inh 19.4 | Wee1 stab conf inactive
CCOc1cccc(N(C(=O)Cc2cccs2)C(C(=O)NC2CCCCC2)c2cccn2C)c1 (centres undefined)	Wee1 degr inh 11.3 | Wee1 stab conf 9.6
CCOC(=O)c1c2n(c3ccc(O)cc13)CCC2	Wee1 degr inh 11.1 | Wee1 stab conf inactive
O=C(NCc1ccco1)/C(=C\c1ccco1)NC(=O)c1cccs1	Wee1 degr inh 30.4 | Wee1 stab conf inactive
O=C(CSc1nc2ncccc2[nH]1)Nc1ccc2c(c1)OCO2	none (no result: APP 5'UTR act, APP 5UTR inh, NF-kB neuron act, STAT1 activator, Hsp70 act)
CN(C)C(=O)c1ccc(NC(=O)c2cncc(Br)c2)cc1	none
COc1ccc2[nH]c(CN3CCN(C(C)C)C(CCO)C3)c(C)c2c1 (centres undefined)	Wee1 degr inh 19.8 | Wee1 stab conf inactive
CCOC(=O)CSc1nc2cc(C)cc(C)c2cc1C#N	none
O=c1c2c3c(sc2nc(NCCO)n1Cc1ccco1)CCCCC3	none
COc1ccc(C2C(C#N)=C(N)Oc3cc(C)n(Cc4ccco4)c(=O)c32)cc1 (centres undefined)	none
Cn1c(=O)c2c(nc(NCC(O)CO)n2CCc2ccccc2)n(C)c1=O (centres undefined)	none
CCN(CC)CCN(Cc1cc2cc3c(cc2[nH]c1=O)OCO3)C(=S)NCC1CCCO1 (centres undefined)	none
Cc1cccc(-c2nnc(SCc3ccccc3)o2)c1	none
COc1ccccc1-c1nnc(-c2ccc(N3CCOCC3)cc2)o1	Wee1 degr inh 14.5 | Wee1 stab conf inactive
CCOC(=O)c1sc(Nc2ccccc2Cl)nc1C	none (no result: APP 5'UTR act, APP 5UTR inh, NF-kB neuron act, STAT1 activator, Hsp70 act)
O=C(O)CN=C1CC(c2ccccc2)CC(=O)/C1=C(/O)CCCN1C(=O)c2ccccc2C1=O (centres undefined)	none
O=CN1CCN(C(=O)c2ccc(-c3nc4ccccc4s3)s2)CC1	Wee1 degr inh 16.6, NF-kB neuron act 3.8, STAT1 activator 129.0 | Wee1 stab conf inactive
CCOC(=O)C(CC)Sc1nnc2c3cc(C)ccc3n(C)c2n1 (centres undefined)	none
CCC(=O)N1CC2(c3ccccc3)CN(C(=O)CC)CC(c3ccccc3)(C1)C2=O	Wee1 degr inh 12.0 | Wee1 stab conf inactive
Cc1nn(-c2ccccc2)c2c1C(c1ccccc1)C(C#N)=C(N)O2 (centres undefined)	none
COc1ccc(Cl)c2c1[nH]c1nc(SCc3cccnc3)nnc12	Wee1 degr inh 12.7 | Wee1 stab conf inactive
CCN(CC)CC(=O)NN(Cc1ccccc1)c1ccccc1	Wee1 degr inh 11.1 (no result: APP 5'UTR act, APP 5UTR inh, NF-kB neuron act, STAT1 activator, Hsp70 act) | Wee1 stab conf inactive
c1ccc2[nH]c(NN=C3CCCCCC3)nc2c1	Wee1 degr inh 17.3 | Wee1 stab conf inactive
CNc1oc(-c2ccccc2Cl)nc1C#N	Wee1 degr inh 12.5 | Wee1 stab conf inactive
COCCn1c(C)cc(C(=O)COc2ncnc3ccc(Br)cc23)c1C	none
CCCCn1c(N)c(N(CC)C(=O)c2cc(OC)cc(OC)c2)c(=O)[nH]c1=O	Wee1 degr inh 11.3 | Wee1 stab conf inactive
O=c1ccc(Br)c[nH]1	none
C#CCNC(=O)C1CCN(c2cc(C)nc(-c3ccccc3)n2)CC1	Wee1 degr inh 12.0 | Wee1 stab conf inactive
Clc1ccc(-n2nnnc2SCc2cn3ccccc3n2)cc1	none
C=CCn1cc(C(=O)OC)c(=O)c2cc(S(=O)(=O)N3CCCCCC3)ccc21	none
O=C(NCCc1nnc2ccc(NCc3ccccc3Cl)nn12)c1ccccc1	none
O=C(NNC(=S)Nc1cccc2ccccc12)c1cccc(Br)c1	none (no result: APP 5'UTR act, APP 5UTR inh)
CCOc1ccc(-c2cnc3ccccc3n2)cc1	none (no result: APP 5'UTR act, APP 5UTR inh, NF-kB neuron act, STAT1 activator, Hsp70 act)
O=c1c2cc(NC(=S)NCCN3CCCCCC3)ccc2nc2n1CCCCC2	none
CCOCC(=O)Nc1nc2ccc(OC)cc2s1	none
CC(=O)c1c(COC(=O)c2ccc(C)cc2)nc2ccccc2[n+]1[O-]	Wee1 degr inh 16.4 (no result: APP 5'UTR act, APP 5UTR inh, NF-kB neuron act, STAT1 activator, Hsp70 act) | Wee1 stab conf inactive
O=c1/c(=C/c2ccccc2)sc2nnc(-c3cccs3)n12	none (no result: APP 5'UTR act, APP 5UTR inh, NF-kB neuron act, STAT1 activator, Hsp70 act)
COC(=O)c1cc(NS(=O)(=O)c2ccc(Cl)c(N3C(=O)c4ccc(C(=O)O)cc4C3=O)c2)cc(C(=O)OC)c1	none (no result: APP 5'UTR act, APP 5UTR inh, NF-kB neuron act, STAT1 activator, Hsp70 act)
O=C(Nc1ccc(Cl)c(Cl)c1)Nc1nccs1	Wee1 degr inh 14.1 (no result: APP 5'UTR act, APP 5UTR inh, NF-kB neuron act, STAT1 activator, Hsp70 act) | Wee1 stab conf 24.8
Cc1nnc(Nc2ccc(Cl)cc2)s1	none (no result: APP 5'UTR act, APP 5UTR inh, NF-kB neuron act, STAT1 activator, Hsp70 act)
Cc1cc(C)nc(NC(=O)c2ccc(COc3ccccc3Cl)cc2)c1	Wee1 degr inh 14.0 | Wee1 stab conf inactive
Cc1ccc(C(=O)O)cc1NC(=S)NC(=O)c1ccc(-c2ccc(Cl)cc2)o1	Wee1 degr inh 12.1 (no result: APP 5'UTR act, APP 5UTR inh, NF-kB neuron act, STAT1 activator, Hsp70 act) | Wee1 stab conf inactive
NNC(=O)CN1C(c2ccccc2Br)=Nc2ccc(Br)cc2C1c1ccccc1 (centres undefined)	Wee1 degr inh 11.1 | Wee1 stab conf inactive
O=C(c1ccc(F)cc1)n1ccc(-c2cnc(-c3ccccc3)s2)n1	Wee1 degr inh 14.6, NF-kB neuron act 3.62, STAT1 activator 135.7 | Wee1 stab conf inactive
COc1ccc(NS(=O)(=O)c2cc(NC(=O)c3ccccc3F)ccc2N2CCCC2)cc1	Wee1 degr inh 13.6 (no result: APP 5'UTR act, APP 5UTR inh, NF-kB neuron act, STAT1 activator, Hsp70 act) | Wee1 stab conf inactive
O=C(CN1CCC(n2nnc3cc(C(F)(F)F)ccc32)CC1)Nc1ccc2c(c1)OCCO2	Wee1 degr inh 15.1 | Wee1 stab conf inactive
Cc1cc(NS(=O)(=O)N(C)C)ccc1C(C)C	none
CNc1oc(-c2cccc3ccccc23)nc1C#N	none

From PubChem BioAssay
